PubChem BioAssay (NCATS)
Results filed as inconclusive are left out. Activity calls are given as the source filed them. The call rests on the fitted dose curve; in most records, active means well fitted curve in the direction sought with a large enough effect; inconclusive means small, poorly fitted or top-dose-only effect, or another doubt; inactive means no such curve, though single readings can be large; an effect the other way counts as inactive or inconclusive.

Legend:
[1] = MultiTox-Fluor Cytotoxicity Assay - LYMP1-002 - Dead Cells (AID 960); conditions: LYMP1-002 lymphoblastoid cells, dead-cell protease fluorescence; series mostly up to 46.1 µM; further: nearly all actives have a fitted effect of over 60% in size
Method in brief: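 Human lymphoblastoid LYMP1-002 cells, 2500/well, treated 16 h at 37 C; dead-cell protease cleavage of bis-AAF-R110 read by fluorescence (485/520); normalized to DMSO and 15 uM tetraoctylammonium bromide; AC50 from Hill fit.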

[2] = MultiTox-Fluor Cytotoxicity Assay - LYMP1-003 - Dead Cells (AID 961); conditions: LYMP1-003 lymphoblastoid cells, dead-cell protease fluorescence; series mostly up to 92.2 µM; further: nearly all actives have a fitted effect of over 70% in size
Method in brief: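 LYMP1-003 human lymphoblastoid cells (2500/well) exposed to compound 16 h at 37 C in complete medium; dead-cell protease read with bis-AAF-R110 fluorescence (Ex/Em 485/520) after 60 min at room temperature. Normalized to DMSO and 15 uM tetraoctylammonium bromide; AC50 from Hill fit.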

[3] = MultiTox-Fluor Cytotoxicity Assay - LYMP1-003 - Live Cells (AID 962); conditions: LYMP1-003 lymphoblastoid cells, MultiTox-Fluor live-cell protease fluorescence; series mostly up to 92.2 µM;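 further: cytotoxic hits lower the live-cell protease signal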
Method in brief: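 LYMP1-003 lymphoblastoid cells, 2500/well in complete medium, treated 16 h at 37 C; live-cell protease cleavage of GF-AFC read by fluorescence (Ex/Em 405/510) after 60 min reagent; AC50 from Hill fits of concentration-response.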

[4] = Cell Viability - LYMP1-003 - Assay at 24 hr (AID 963); conditions: LYMP1-003 lymphoblastoid cell viability; series mostly up to 92.2 µM
Method in brief: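 Human lymphoblastoid LYMP1-003 cells, 2500/well, treated 24 h at 37 C in complete medium. Viability read as intracellular ATP by CellTiter-Glo luminescence after 30 min at room temperature; AC50 from Hill-equation fits of qHTS concentration-response.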

[5] = Cell Viability - LYMP1-003 - Assay at 40 hr (AID 964); conditions: LYMP1-003 lymphoblastoid viability; series mostly up to 92.2 µM; further: nearly all actives have a fitted effect of over 60% in size
Method in brief: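 LYMP1-003 human lymphoblastoid cells, 2500/well, preincubated 5 h at 37 C, then treated with compound for 40 h at 37 C. Intracellular ATP read by CellTiter-Glo luminescence after 30 min at room temperature; AC50 from Hill-equation fits.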

[6] = Cell Viability - LYMP2-003 (AID 965); conditions: LYMP2-003 lymphoblastoid cell viability; series mostly up to 92.2 µM;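 further: cells exposed to compounds for 24 h before reading; nearly all actives have a fitted effect of over 50% in size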
Method in brief: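 CellTiter-Glo luminescence (cellular ATP) after 24 h compound exposure at 37 C in complete medium; 2500 cells/well, 5 h settling beforehand. Concentration-response fitted to standard Hill equation for AC50. Tetraoctylammonium bromide served as positive control.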

[7] = Cell Viability - LYMP2-004 (AID 966); conditions: LYMP2-004 lymphoblastoid cell viability, qHTS; series mostly up to 92.2 µM; further: nearly all actives have a fitted effect of over 65% in size
Method in brief: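 Lymphoblastoid LYMP2-004 cells, 2500 per well, were preincubated for 5 hr and then treated with compound for 24 h at 37 C in complete medium. Viability was read as cellular ATP by CellTiter-Glo luminescence, and AC50 values were taken from Hill fits to concentration-response data.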

[8] = Cell Viability - LYMP2-005 (AID 967); conditions: LYMP2-005 lymphoblastoid cell viability; series mostly up to 92.2 µM
Method in brief: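 Steps: seed 2500 LYMP2-005 cells/well, incubate 5 h at 37 C, add compound, incubate 24 h at 37 C, add CellTiter-Glo, wait 30 min at RT, read luminescence. Concentration-response data fitted to Hill equation for AC50.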

[9] = Cell Viability - LYMP2-009 (AID 968); conditions: LYMP2-009 lymphoblastoid cell viability; series mostly up to 92.2 µM; further: nearly all actives have a fitted effect of over 55% in size
[10] = Cell Viability - LYMP2-011 (AID 969); conditions: LYMP2-011 lymphoblastoid cells viability; series mostly up to 92.2 µM; further: nearly all actives have a fitted effect of over 60% in size
Method in brief: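 2500 cells/well in complete medium, compound-treated 24 h at 37 C. Viability read as intracellular ATP by CellTiter-Glo luminescence after 30 min at room temperature. AC50 from Hill fits of qHTS concentration-response data.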

[11] = Cell Viability - LYMP2-013 (AID 970); conditions: LYMP2-013 lymphoblastoid cells viability; series mostly up to 92.2 µM; further: nearly all actives have a fitted effect of over 55% in size
Method in brief: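 Human lymphoblastoid LYMP2-013 cells, 2500/well, treated 24 h at 37 C in complete medium; viability as intracellular ATP by CellTiter-Glo luminescence after 30 min. AC50 from Hill fits of qHTS concentration-response.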

[12] = Cell Viability - LYMP2-015 (AID 971); conditions: LYMP2-015 lymphoblastoid cell viability; series mostly up to 92.2 µM; further: nearly all actives have a fitted effect of over 55% in size
Method in brief: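 LYMP2-015 human lymphoblastoid cells (2500/well) in complete medium, compound-treated 24 h at 37 C; viability read as cellular ATP by CellTiter-Glo luminescence after 30 min at room temperature. AC50 from Hill-equation fits of qHTS concentration-response data.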

[13] = Cell Viability - LYMP2-017 (AID 972); conditions: LYMP2-017 lymphoblastoid cell viability; series mostly up to 92.2 µM; further: nearly all actives have a fitted effect of over 55% in size
Method in brief: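 LYMP2-017 human lymphoblastoid cells (2500/well) settled 5 hr at 37 C, then exposed to compound 24 hr at 37 C in complete medium. Viability taken as intracellular ATP by CellTiter-Glo luminescence after 30 min at RT; AC50 from Hill fits.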

[14] = Cell Viability - LYMP2-019 (AID 973); conditions: LYMP2-019 lymphoblastoid cell line viability; series mostly up to 92.2 µM; further: nearly all actives have a fitted effect of over 55% in size
Method in brief: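 Human lymphoblastoid LYMP2-019 cells (2500/well) preincubated 5 h at 37 C, then treated 24 h at 37 C in complete medium. Viability by CellTiter-Glo ATP luminescence after 30 min at room temperature; AC50 from Hill fits.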

[15] = Cell Viability - LYMP2-021 (AID 974); conditions: LYMP2-021 lymphoblastoid cells viability; series mostly up to 92.2 µM
Method in brief: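 Human lymphoblastoid LYMP2-021 cells, 2500/well in complete medium, treated 24 hours at 37 C. Intracellular ATP by CellTiter-Glo luminescence (30 min, RT); AC50 from Hill fits of concentration-response.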

[16] = Cell Viability - LYMP2-023 (AID 975); conditions: LYMP2-023 lymphoblastoid cell viability; series mostly up to 92.2 µM
Method in brief: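 LYMP2-023 human lymphoblastoid cells, 2500/well, preincubated 5 hr at 37 C, then compound-treated 24 hr at 37 C in complete medium. CellTiter-Glo luminescence (ATP) after 30 min at room temperature; AC50 from Hill-equation fits; tetraoctylammonium bromide positive control.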

[17] = Cell Viability - LYMP2-025 (AID 976); conditions: LYMP2-025 lymphoblastoid cell viability; series mostly up to 92.2 µM
Method in brief: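 Human lymphoblastoid LYMP2-025 cells, 2500/well, exposed 24 h at 37 C in complete medium in 1536-well qHTS. Viability as cellular ATP by CellTiter-Glo luminescence; AC50 from Hill fits of concentration-response data.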

[18] = Cell Viability - LYMP2-002 (AID 977); conditions: LYMP2-002 lymphoblastoid cell viability, qHTS; series mostly up to 92.2 µM
Method in brief: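 Cytotoxicity is scored as concentration-dependent loss of cellular ATP in a human lymphoblastoid line after 24 hr compound treatment at 37 C. AC50 is obtained by modelling concentration-response data with the Hill equation.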

[19] = Cell Viability - LYMP2-006 (AID 978); conditions: LYMP2-006 lymphoblastoid cell viability, qHTS; series mostly up to 92.2 µM; further: nearly all actives have a fitted effect of over 60% in size
Method in brief: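 qHTS, 1536-well; 2500 cells/well, 5 hr 37 C; cpd 24 hr 37 C; CellTiter-Glo 30 min RT; luminescence. Tetraoctylammonium bromide pos. ctrl. AC50 via Hill eqn.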

[20] = Cell Viability - LYMP2-007 (AID 979); conditions: LYMP2-007 lymphoblastoid cell viability; series mostly up to 92.2 µM
Method in brief: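 Human lymphoblastoid LYMP2-007 cells (2500/well) preincubated 5 h at 37 C, then treated 24 h at 37 C in complete medium. Viability by CellTiter-Glo ATP luminescence after 30 min at room temperature; AC50 from Hill fits.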

Measured: outcome

COc1ccc(CCC(=O)c2c(O)cc(O[C@@H]3O[C@H](CO)[C@@H](O)[C@H](O)[C@H]3O[C@@H]3O[C@@H](C)[C@H](O)[C@@H](O)[C@H]3O)cc2O)cc1O
inactive: all assays above

C=C1C[C@]23C[C@@]1(O)CC[C@H]2[C@@]12C=C[C@H](O)[C@@](C)(C(=O)O1)[C@H]2[C@@H]3C(=O)O
not listed: [8] | [17]
inactive: all other assays above
